The source made the active and inactive calls. The calls were made as follows: active = hit-call score of the fitted dose curve at least 0.9, where 1 is the maximum; inactive = score below 0.9.
These compounds were tested against Tyrosine-protein kinase SYK (Homo sapiens) (UniProt P43405) (assay: ERF_FR_ENZ_hSYK: Eurofins (ERF) Enzymatic Radiometric [Km ATP] KinaseProfiler LeadHunter Assay for human Syk Tyrosine Kinase).
Protocol: ERF_FR_ENZ_hSYK is a biochemical, single-readout assay that uses extracted gene-proteins in a cell-free assay. Measurements were taken 0.5 hour after chemical dosing in a 96-well plate. See Syk Human TK Kinase Enzymatic LANCE Assay [Km ATP], Cerep.ERF_FR_ENZ_hSYK is an assay component calculated from the ERF_FR_ENZ_hSYK assay. It is designed to measure enzyme activity using a type of enzyme reporter as detected by fluorescence intensity with LANCE technology.Data from the assay component ERF_FR_ENZ_hSYK was analyzed at the assay endpoint, ERF_FR_ENZ_hSYK, in the positive analysis fitting direction relative to DMSO as the negative control and baseline of activity. Using a type of enzyme reporter, loss-of-signal activity can be used to understand changes in enzymatic activity as they relate to gene SYK. To generalize the intended target to other relatable targets, this assay endpoint is annotated to the kinase intended target family, where the subfamily is spleen tyrosine kinase.
Syk (h) is incubated with 50 mM Tris pH 7.5, 0.1 mM EGTA, 0.1 mM Na3VO4, 0.1% […], 0.1 mg/ mL poly(Glu, Tyr) 4:1, 10 mM MgAcetate and [gamma-33P]-ATP (specific activity and concentration as required). The reaction is initiated by the addition of the Mg/ATP mix. After incubation for 40 minutes at room temperature, the reaction is stopped by the addition of phosphoric acid to a concentration of 0.5%. […]
For `O=C(/C=C/c1ccc(O)cc1)CC(=O)/C=C/c1ccc(O)cc1`, the outcome was “inactive”.

Reference: PubChem BioAssay AID2284140 (EPA ToxCast)
